# From PubChem BioAssay (NCATS)
# A number with no mark means an inactive call. Records with an inconclusive call do not appear. Calls of active or inactive are those of the source. Unless noted, the call rests on the fitted dose curve. Residues, ends and D or L forms follow the SMILES beside them.
# Legend:
# [1] = target: Lysosomal acid glucosylceramidase (Homo sapiens) (UniProt P04062); experiment: Glucocerebrosidase-p2 (AID 348; in the data active means potency below about 10 µM; further: potency means the concentration at half of the fitted maximal effect); conditions: purified GBA, blue fluorogenic substrate, 40 min
# Sequence of Lysosomal acid glucosylceramidase (Homo sapiens) (P04062 whole entry, looked up): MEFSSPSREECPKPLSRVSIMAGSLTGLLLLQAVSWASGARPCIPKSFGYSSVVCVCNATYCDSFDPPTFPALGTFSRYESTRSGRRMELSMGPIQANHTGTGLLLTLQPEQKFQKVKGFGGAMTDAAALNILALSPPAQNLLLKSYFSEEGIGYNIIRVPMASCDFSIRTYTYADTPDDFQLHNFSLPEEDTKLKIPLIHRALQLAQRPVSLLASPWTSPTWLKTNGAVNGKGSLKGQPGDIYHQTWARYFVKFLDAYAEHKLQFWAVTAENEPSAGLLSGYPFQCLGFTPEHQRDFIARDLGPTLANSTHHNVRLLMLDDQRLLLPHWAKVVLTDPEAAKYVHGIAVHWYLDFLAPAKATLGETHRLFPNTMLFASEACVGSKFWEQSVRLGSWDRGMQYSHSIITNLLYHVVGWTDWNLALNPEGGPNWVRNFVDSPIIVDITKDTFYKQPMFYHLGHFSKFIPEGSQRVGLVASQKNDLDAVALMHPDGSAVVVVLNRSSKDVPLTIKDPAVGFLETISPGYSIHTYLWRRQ
# How it was run: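 Compounds titrated from 0.6 nM upwards against 0.2 nM enzyme in pH 5.9 citric acid/KH2PO4, taurocholate, tween-20; blue fluorogenic substrate 80 uM, 40 min room temperature, stopped and read Ex 365/Em 440 for AC50.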
# [2] = target: Cytochrome P450 1A2 (Homo sapiens) (UniProt P05177); experiment: p450-cyp1a2 (AID 410); conditions: recombinant CYP1A2, luciferin-ME demethylation, luminescence; series mostly up to 11.4 µM; further: potency means the concentration at half of the fitted maximal effect;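 on activity change, negative = inhibition: -100% = full effect of reference inhibitor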
# Sequence of Cytochrome P450 1A2 (Homo sapiens) (P05177 whole entry, looked up): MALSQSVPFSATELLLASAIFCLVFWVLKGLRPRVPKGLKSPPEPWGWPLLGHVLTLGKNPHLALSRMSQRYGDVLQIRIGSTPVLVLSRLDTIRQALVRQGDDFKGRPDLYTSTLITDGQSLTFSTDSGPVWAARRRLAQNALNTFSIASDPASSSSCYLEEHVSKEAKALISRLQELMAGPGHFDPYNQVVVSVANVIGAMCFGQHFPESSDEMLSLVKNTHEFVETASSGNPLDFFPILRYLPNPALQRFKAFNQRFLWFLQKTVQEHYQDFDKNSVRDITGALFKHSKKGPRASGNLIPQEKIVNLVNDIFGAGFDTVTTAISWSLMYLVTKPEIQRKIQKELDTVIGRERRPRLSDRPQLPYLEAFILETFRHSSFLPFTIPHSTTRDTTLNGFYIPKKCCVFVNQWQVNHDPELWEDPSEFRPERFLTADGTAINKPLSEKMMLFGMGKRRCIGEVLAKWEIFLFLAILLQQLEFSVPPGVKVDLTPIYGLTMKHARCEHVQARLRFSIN
# How it was run: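 20nM CYP1A2 with 100uM Luciferin-ME (at Km) in 100mM KPO4; compound preincubated 10 min, NADPH regeneration added, 60 min at room temperature. Luciferin quantified by luminescence after detection reagent; normalized to 57 uM furafylline.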
# [3] = target: Glucocorticoid receptor (Homo sapiens) (UniProt P04150); experiment: GR-EFC Redistribution (AID 451); conditions: CHO-K1 GR-EFC translocation, beta-gal luminescence, 2 h; further: potency means the concentration at half of the fitted maximal effect
# Sequence of Glucocorticoid receptor (Homo sapiens) (P04150 whole entry, looked up, the tested form may be a part): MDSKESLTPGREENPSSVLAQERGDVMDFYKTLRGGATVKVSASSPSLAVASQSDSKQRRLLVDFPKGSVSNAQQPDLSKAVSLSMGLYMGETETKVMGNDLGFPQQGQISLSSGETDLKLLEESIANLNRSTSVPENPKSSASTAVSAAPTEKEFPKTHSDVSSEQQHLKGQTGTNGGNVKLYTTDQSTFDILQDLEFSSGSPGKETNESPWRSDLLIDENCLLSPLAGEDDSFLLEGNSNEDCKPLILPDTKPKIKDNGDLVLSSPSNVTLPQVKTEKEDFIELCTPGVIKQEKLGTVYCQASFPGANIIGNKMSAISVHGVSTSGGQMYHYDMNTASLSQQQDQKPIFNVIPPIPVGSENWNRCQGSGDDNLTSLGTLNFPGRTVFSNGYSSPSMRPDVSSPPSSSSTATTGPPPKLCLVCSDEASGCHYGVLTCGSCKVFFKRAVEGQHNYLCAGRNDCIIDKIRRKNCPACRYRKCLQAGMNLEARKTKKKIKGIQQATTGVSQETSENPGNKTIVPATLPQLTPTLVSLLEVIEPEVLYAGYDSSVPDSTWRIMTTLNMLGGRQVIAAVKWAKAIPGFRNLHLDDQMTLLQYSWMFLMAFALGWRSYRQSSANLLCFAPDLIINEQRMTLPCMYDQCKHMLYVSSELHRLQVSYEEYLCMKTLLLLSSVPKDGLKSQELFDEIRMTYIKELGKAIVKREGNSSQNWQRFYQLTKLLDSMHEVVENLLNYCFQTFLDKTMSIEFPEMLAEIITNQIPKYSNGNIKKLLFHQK
# How it was run: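 CHO-K1 cells stably expressing nuclear-localized β-gal enzyme acceptor and GR fused C-terminally to the enzyme donor fragment; ligand-driven nuclear translocation restores β-gal by complementation. Compounds titrated up to 46 uM final, 2 h at 37 °C; luminescence read.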
# [4] = target: Mitogen-activated protein kinase 10 (Mus musculus) (UniProt Q61831); experiment: JNK3 AlphaScreen Assay (AID 530; active means well fitted curve in either direction with a large enough effect, not every such curve was filed as active;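 further: kinase came from lysate of stimulated human HepG2 cells; signal reports phosphorylation of biotinylated GST-cJun 1-79 at Ser73 with 10 µM ATP; on the % scale 0 is the no-effect control and ±100 the full control effect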); conditions: JNK3 lysate, c-Jun phosphorylation; series mostly up to 11.4 µM
# How it was run: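 Inhibitors reduce antibody binding to phosphorylated biotin-cJun, lowering AlphaScreen luminescence. Lysates from HepG2 cells pre-activated by IL-1beta plus TNF-alpha supplied JNK3; compounds were titrated.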
# [5] = target: 3',5'-cyclic-AMP phosphodiesterase 4B (Homo sapiens) (UniProt Q07343); experiment: qHTS Assay for Inhibitors of PDE-IV (AID 607; active means well fitted activation curve with a large enough effect in the main read-out, with a control signal flat, not every such curve was filed as active; further: % of control where 0% means no effect); conditions: HEK293 ACTOne CNG channel cells, membrane potential fluorescence; series mostly up to 22.9 µM
# Sequence of 3',5'-cyclic-AMP phosphodiesterase 4B (Homo sapiens) (Q07343 whole entry, looked up): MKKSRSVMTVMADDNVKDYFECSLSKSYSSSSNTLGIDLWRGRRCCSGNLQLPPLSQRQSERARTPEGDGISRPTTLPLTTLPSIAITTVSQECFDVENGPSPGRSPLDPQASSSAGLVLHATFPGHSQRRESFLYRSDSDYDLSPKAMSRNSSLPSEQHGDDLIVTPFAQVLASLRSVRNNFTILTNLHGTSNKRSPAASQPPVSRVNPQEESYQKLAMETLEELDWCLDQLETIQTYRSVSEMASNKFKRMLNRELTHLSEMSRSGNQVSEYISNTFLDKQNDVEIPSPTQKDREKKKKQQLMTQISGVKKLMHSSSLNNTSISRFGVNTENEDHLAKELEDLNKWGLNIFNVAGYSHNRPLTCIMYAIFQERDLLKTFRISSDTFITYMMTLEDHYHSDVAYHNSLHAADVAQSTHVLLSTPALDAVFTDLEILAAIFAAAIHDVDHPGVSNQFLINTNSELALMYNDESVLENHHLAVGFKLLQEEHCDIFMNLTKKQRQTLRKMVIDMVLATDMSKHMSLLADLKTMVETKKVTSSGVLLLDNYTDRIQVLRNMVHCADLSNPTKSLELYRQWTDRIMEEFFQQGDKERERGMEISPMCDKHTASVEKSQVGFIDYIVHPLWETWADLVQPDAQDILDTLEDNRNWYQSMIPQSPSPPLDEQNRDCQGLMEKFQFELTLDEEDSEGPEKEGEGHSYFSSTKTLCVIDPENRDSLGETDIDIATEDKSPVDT
# How it was run: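 Live HEK293 cells with a modified cyclic nucleotide-gated (CNG) channel report intracellular cAMP via membrane-potential dye fluorescence (ex 535/em 590 nm). Endogenous PDE-IV was targeted. Compounds were tested at up to 22.9 uM final; RO 20-1724 100 uM served as control.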
# [6] = target: Cytochrome P450 3A4 (Homo sapiens) (UniProt P08684); experiment: qHTS Assay for Activators of Cytochrome P450 3A4 (AID 885; active means well fitted curve in the direction sought with a large enough effect; an effect the other way counts as inactive or inconclusive; further: nearly all actives have a fitted effect of over 65% in size); conditions: recombinant CYP3A4, Luciferin-PPXE luminescence, 60 min; series mostly up to 11.4 µM
# Sequence of Cytochrome P450 3A4 (Homo sapiens) (P08684 whole entry, looked up): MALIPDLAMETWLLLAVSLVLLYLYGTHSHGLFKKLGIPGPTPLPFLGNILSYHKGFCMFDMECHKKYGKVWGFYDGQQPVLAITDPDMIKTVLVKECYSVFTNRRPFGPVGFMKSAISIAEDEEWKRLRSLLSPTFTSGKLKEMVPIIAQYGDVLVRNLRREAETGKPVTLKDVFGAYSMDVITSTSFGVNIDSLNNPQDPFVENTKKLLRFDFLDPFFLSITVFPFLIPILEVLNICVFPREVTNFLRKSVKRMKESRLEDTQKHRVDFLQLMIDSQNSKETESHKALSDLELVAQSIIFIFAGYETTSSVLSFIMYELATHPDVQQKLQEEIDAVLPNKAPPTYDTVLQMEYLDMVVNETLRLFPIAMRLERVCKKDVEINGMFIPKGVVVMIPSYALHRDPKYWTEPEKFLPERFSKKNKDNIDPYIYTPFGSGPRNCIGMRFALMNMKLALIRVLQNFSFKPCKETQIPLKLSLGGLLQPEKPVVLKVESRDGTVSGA
# How it was run: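 Quantitative HTS format: compounds preincubated with 20nM human CYP3A4 and Luciferin-PPXE substrate at KM, reaction started by NADPH regeneration, stopped after 60 min, luciferase luminescence read 20 min later.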
# [7] = target: Cytochrome P450 2D6 (Homo sapiens) (UniProt P10635); experiment: qHTS Assay for Inhibitors and Substrates of Cytochrome P450 2D6 (AID 891; active means well fitted curve in the direction sought with a large enough effect; an effect the other way counts as inactive or inconclusive; further: potency means the concentration at half of the fitted maximal effect; nearly all actives have a fitted effect of over 60% in size); conditions: recombinant CYP2D6, luciferin-ME EGE luminescence; series mostly up to 11.4 µM
# Sequence of Cytochrome P450 2D6 (Homo sapiens) (P10635 whole entry, looked up): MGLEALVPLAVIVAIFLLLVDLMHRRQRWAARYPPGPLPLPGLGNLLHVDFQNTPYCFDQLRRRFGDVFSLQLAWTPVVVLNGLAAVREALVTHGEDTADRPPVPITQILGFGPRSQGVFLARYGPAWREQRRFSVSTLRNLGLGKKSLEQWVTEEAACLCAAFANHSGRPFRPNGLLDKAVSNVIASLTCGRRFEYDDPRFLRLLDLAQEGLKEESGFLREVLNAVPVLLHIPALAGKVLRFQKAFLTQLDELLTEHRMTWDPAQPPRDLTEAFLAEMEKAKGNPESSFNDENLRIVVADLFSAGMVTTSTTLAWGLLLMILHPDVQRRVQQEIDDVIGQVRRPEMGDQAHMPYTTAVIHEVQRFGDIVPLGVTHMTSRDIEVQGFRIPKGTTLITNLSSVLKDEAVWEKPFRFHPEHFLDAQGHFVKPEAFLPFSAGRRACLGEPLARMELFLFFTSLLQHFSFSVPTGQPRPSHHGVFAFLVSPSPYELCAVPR
# How it was run: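 Human CYP2D6 (5 nM) with 30 uM Luciferin-ME EGE (at Km) in 100 mM KPO4, compound preincubated 10 min, then NADPH regeneration system for 60 min at room temperature. Luciferin read by luminescence; normalized to 1.43 uM quinidine.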
# [8] = target: Cytochrome P450 2C19 (Homo sapiens) (UniProt P33261); experiment: qHTS Assay for Inhibitors and Substrates of Cytochrome P450 2C19 (AID 899; active means well fitted curve in the direction sought with a large enough effect; an effect the other way counts as inactive or inconclusive; further: potency means the concentration at half of the fitted maximal effect; nearly all actives have a fitted effect of over 60% in size); conditions: recombinant CYP2C19, luciferin-H EGE luminescence; series mostly up to 11.4 µM
# Sequence of Cytochrome P450 2C19 (Homo sapiens) (P33261 whole entry, looked up): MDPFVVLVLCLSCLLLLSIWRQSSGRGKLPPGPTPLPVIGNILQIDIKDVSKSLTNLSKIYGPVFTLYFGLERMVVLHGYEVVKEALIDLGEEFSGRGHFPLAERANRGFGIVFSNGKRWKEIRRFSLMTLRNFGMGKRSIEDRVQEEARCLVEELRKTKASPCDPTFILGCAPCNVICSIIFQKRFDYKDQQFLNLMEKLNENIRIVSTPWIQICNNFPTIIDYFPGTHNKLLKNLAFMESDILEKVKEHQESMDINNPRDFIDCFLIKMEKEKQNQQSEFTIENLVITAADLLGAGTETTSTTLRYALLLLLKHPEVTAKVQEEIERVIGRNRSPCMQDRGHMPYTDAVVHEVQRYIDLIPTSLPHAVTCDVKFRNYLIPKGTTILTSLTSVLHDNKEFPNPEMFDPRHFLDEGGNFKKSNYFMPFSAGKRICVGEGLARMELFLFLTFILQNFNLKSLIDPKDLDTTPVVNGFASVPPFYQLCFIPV
# How it was run: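 In 50mM KPO4, the reaction held 5nM enzyme and KM-level (10uM) Luciferin-H EGE; it ran 60 min at 37C after NADPH regeneration and a 10 min compound preincubation. Luminescence values were scaled to 57uM ketoconazole as complete inhibition.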
# [9] = target: Glucocorticoid receptor (Homo sapiens) (UniProt P04150); experiment: GR-GFP Redistribution (AID 450;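 active means compounds whose dose series gives a full or clear partial fitted curve of increased nuclear translocation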; further: potency means the concentration at half of the fitted maximal effect); conditions: U2OS GR-GFP nuclear translocation, laser cytometry, 2 h
# [10] = Stat Signaling Pathway (AID 446; active means well fitted curve in either direction with a large enough effect, not every such curve was filed as active;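 further: ME-180 cervical cancer cells given 40 pM IL-6 alongside compound; SIE-controlled beta-lactamase reporter measured as 460/530 nm FRET emission ratio; on the % scale 0 is the no-effect control and ±100 the full control effect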); conditions: ME-180 SIE beta-lactamase reporter, IL-6 stimulated, 5 h; at 7.69 µM (top of the series) unless noted
# How it was run: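 IL-6/STAT signaling read in ME-180 cells via an SIE beta-lactamase reporter. Stimulus was 40 pM IL-6 (its AC50) for 5 hrs, so both activation and inhibition register.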
# [11] = NFAT Signaling Pathway (AID 444; active means well fitted curve in either direction with a large enough effect, not every such curve was filed as active;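 further: carbachol stimulus at about its EC50 of 1 µM final; on the % scale 0 is the no-effect control and ±100 the full control effect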); conditions: Jurkat NFAT-bla M1, carbachol, beta-lactamase ratio, 5 h; at 7.69 µM (top of the series) unless noted
# How it was run: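 Jurkat cells carrying an NFAT-driven β-lactamase reporter and co-transfected muscarinic M1 receptor were treated with compound plus carbachol (1 uM final, an EC50 level) for 5 h at 37 °C. CCF4 loading followed for 1 h at RT; 460/530 nm ratio gave %activity.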
# [12] = AP1 Signaling Pathway (AID 357; active means well fitted curve in either direction with a large enough effect, not every such curve was filed as active;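 further: ME-180 reporter cells stimulated with EGF at its EC50 level; on the % scale 0 is the no-effect control and ±100 the full control effect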); conditions: ME-180 (cervical carcinoma) AP-1-bla reporter, EGF-induced, beta-lactamase ratio, 5 h; at 7.69 µM (top of the series) unless noted
# How it was run: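 Beta-lactamase reporter under AP-1 response element, ME-180 background. Stimulus: EC50 EGF. Compound exposure 5 h, 37 °C. Detection: CCF4, 2.5 h RT, 460/530 nm. Values: AC50 from titration.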
Structure (SMILES),Potency [1],Potency [2],Potency [3] [µM],Potency [4],Potency [5],Potency [6],Potency [7],Potency [8],Potency [9] [µM],"activity change, negative = inhibition [2]","activity, negative = inhibition [10] [%]","activity change, negative = inhibition [11] [%]","activity change, negative = inhibition [12] [%]"
COc1ccc(-c2csc3c2[N+]2=CCC=C2C3=O)cc1,> 11.4 µM,0.501 µM (active),> 9.22,inactive,inactive,inactive,3.16 µM (active),3.98 µM (active),–,–,–,–,–
COCCn1c(=O)c(-c2cccc(C#N)c2)nc2cnc(N3CCNCC3)nc21,> 11.4 µM,10 µM (active),> 46,inactive,inactive,inactive,–,–,> 9.22,–,–,–,–
O=c1c(-c2cc(F)cc(F)c2)nc2cnc(N3CCNCC3)nc2n1CCc1ccccc1,> 11.4 µM,20 µM (active),> 46,–,inactive,–,–,–,> 9.22,–,–,–,–
O=C1/C(=C/c2ccccc2)[C@@H](NC2CCCCC2)c2ccccc21,> 11.4 µM,1 µM (active),> 9.22,inactive,inactive,inactive,–,1.26 µM (active),–,–,–,–,–
N#CCCn1c(=O)c(-c2cccs2)nc2cnc(Oc3cccc(Cl)c3)nc21,> 11.4 µM,3.16 µM (active),> 46,inactive,–,inactive,–,–,> 9.22,–,–,–,–
Nc1ncnc2c([C@@H]3O[C@@H](CO)[C@H](O)[C@@H]3O)nsc12,> 11.4 µM,–,> 9.22,inactive,inactive,–,–,–,> 46,-16.8% [at 2.29 µM],–,–,–
Oc1c(Cl)cc(C(c2cc(Cl)c(O)c(Cl)c2)C(c2cc(Cl)c(O)c(Cl)c2)c2cc(Cl)c(O)c(Cl)c2)cc1Cl,5.75 µM (active),0.794 µM (active),> 9.22,inactive,inactive,–,–,2.51 µM (active),> 46,–,–,–,–
CCc1ccc2c(c1)N(C[C@H](C)CN(C)C)c1ccccc1S2,> 11.4 µM,–,> 9.22,inactive,inactive,–,–,–,> 46,–,3.53,–,–
COc1cccc(Nc2ncc3nc(-c4ccccc4)c(=O)n(C4CC4)c3n2)c1,> 11.4 µM,–,> 46,inactive,inactive,–,–,–,> 9.22,–,28.4,-5.16,–
N[C@H](CO)C(=O)NCC(=O)O (HELM PEPTIDE1{[dS].G}$$$$V2.0),–,–,> 9.22,inactive,inactive,–,–,–,> 46,3.6% [at 2.29 µM],13.6,13.2,-4.49
